Reference: paper PMC4336329 (PLoS ONE, 2015)
In all, about 310,000 compounds went through this assay and about 14,000 (4.5%) showed an effect of 50% or more. Effects have a minus sign here. The list comes from a sample in which strong results are over-represented; it also holds similar structures and randomly drawn compounds.

These compounds were tested against human ether-à-go-go-related gene (hERG) potassium channel (human, UniProt Q12809) (assay: primary screen, population patch clamp on CHO cells stably expressing hERG; higher = less effect of the substance).
Sequence of human ether-à-go-go-related gene (hERG) potassium channel (Q12809 whole entry, looked up): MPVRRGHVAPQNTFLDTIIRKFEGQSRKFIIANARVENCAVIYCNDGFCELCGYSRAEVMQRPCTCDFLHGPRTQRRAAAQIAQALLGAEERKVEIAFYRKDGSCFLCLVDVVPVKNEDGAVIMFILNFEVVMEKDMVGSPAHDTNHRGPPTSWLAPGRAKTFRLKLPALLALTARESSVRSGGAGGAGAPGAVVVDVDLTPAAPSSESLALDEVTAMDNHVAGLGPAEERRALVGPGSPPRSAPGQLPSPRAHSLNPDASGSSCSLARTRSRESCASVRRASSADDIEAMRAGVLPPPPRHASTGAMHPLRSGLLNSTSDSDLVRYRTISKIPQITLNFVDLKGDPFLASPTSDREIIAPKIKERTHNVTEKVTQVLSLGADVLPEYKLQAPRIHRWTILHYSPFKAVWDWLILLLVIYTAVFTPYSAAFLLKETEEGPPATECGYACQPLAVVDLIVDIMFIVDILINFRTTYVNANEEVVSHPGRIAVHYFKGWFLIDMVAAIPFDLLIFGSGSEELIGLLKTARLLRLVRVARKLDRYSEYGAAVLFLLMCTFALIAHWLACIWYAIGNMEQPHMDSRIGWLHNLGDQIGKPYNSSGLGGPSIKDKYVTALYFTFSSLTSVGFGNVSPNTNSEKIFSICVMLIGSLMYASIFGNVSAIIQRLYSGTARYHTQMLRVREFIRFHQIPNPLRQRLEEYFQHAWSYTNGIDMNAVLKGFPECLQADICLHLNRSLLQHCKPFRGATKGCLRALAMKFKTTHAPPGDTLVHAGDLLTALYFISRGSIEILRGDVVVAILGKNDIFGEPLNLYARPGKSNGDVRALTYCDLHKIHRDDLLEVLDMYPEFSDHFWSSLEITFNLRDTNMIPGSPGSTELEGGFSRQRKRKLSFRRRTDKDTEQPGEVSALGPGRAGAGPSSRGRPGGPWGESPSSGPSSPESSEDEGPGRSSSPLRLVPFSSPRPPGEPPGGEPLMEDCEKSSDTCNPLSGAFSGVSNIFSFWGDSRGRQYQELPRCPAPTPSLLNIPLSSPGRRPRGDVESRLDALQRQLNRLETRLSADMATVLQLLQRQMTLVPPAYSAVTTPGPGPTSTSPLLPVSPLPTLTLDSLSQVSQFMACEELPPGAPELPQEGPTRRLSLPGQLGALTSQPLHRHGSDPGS
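Note: peak tail current of the secondary pulse compared with the same well before compound.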

SMILES	hERG current change (%, negative = inhibition) at 10uM [%]
Cc1ccc(OCC(O)CN2CCN(CC(O)COc3ccc(C)cc3Cl)CC2)c(Cl)c1 (stereo not drawn)	-24.3
Cc1cnc(C)c(N2CCN(Cc3cn(C)nc3-c3cccc(Cl)c3)CC2)n1	-49.6
CCOC(=O)C1CCN(S(=O)(=O)c2ccc(Cl)s2)CC1	-13.3
O=C(CN1C(=O)CSc2ccc(S(=O)(=O)N3CCCCC3)cc21)NCc1ccccc1Cl	-15.1
CCCn1c(=N)c(C(=O)NCC2CCCO2)cc2c(=O)n3cccc(C)c3nc21 (stereo not drawn)	-76.3
CCOC(=O)N1CCN(C(=O)COC(=O)COc2c(C)cc(C)cc2C)CC1	-9.8
O=C(CCc1ccccc1)NNC(=O)c1ccco1	5.99
CC1(c2nnc(Cc3ccccc3)o2)CC(c2ccc([N+](=O)[O-])cc2)=NO1 (stereo not drawn)	-63.2
N=C(N)Cc1ccccc1Sc1ccccc1.O=C(O)/C=C\C(=O)O	-1.09
CCCCCCN1C=CC(=C2C(=O)c3ccccc3C2=O)C=C1	10.5
Cc1cc2c(NC(=O)CCCC(=O)O)cccc2nn1	13.6
O=C(OCC(O)COc1ccccc1)c1ccc([N+](=O)[O-])cc1 (stereo not drawn)	-7.79
CC(c1ccccc1)n1c(-c2ccccc2F)n[nH]c1=S (stereo not drawn)	-11.9
O=C(O)C(=O)O.O=C(c1cccs1)N1CCN(CCCc2ccccc2)CC1	-64.5
Cc1ccsc1CN(C)C(=O)C1CCC(=O)N(CCc2cccc(F)c2)C1 (stereo not drawn)	-35.9
COc1ccccc1C(=O)N1CCN(c2cccc(Cl)c2)CC1	0.406
Cc1ccc(C(=O)NCCCNC(=O)c2ccccn2)cc1	5.5
c1ccc2c(c1)CCCN2Cc1nnnn1C1CCCC1	-3.84
c1cc2c(cc1-c1[nH]ncc1CN1CC3C[C@@H]4CC1C[C@H](C3)C4)OCO2	-44.3
CC(C)COc1ccc(C/C(N)=N/n2cnnc2)cc1	30.4

SMILES	hERG current change (%, negative = inhibition) at 10uM [%]
Cc1ccc2c(c1)C1CN(C)CCC1N2C(=O)COc1ccc(S(=O)(=O)N2CCOCC2)cc1 (stereo not drawn)	-15.8
O=C(CSc1nnc(-c2ccccc2)n1-c1ccc(Cl)cc1)N/N=C/c1ccco1	-55
CN(c1ccccc1)S(=O)(=O)c1cccc(NC(=O)CSc2nnc(C3CC3)n2C)c1	-30.9
CCCN1C2CCCC1CC(NC(=O)c1ccccc1OCC)C2 (stereo not drawn)	-47.2
COC(=O)c1ccc(N2CCN(C)CC2)c(NC(=O)COc2cccc(C)c2)c1	-18.9
Cc1cc(C)cc(OCC(=O)Nc2ccc(N3CCCC3)cc2)c1	11.9
CN(C)C1(CNC(=O)C2CCN(S(=O)(=O)c3ccccc3C(F)(F)F)CC2)CCCCC1	-29.8
CN1CCN(NC(=O)c2cc(-c3ccccn3)nc3ccccc23)CC1	14
COc1ccc(Br)cc1C(=O)N/N=C/c1cccnc1	-8.72
CO/N=C/c1ccc(N2CCN(C(=O)c3cccc(C(F)(F)F)c3)CC2)c([N+](=O)[O-])c1	-43.5
Cc1ccc(C(=O)NCC(c2ccco2)N2CCc3ccccc32)cc1C (stereo not drawn)	-60.1
O=C(CN(CCc1ccccc1)C(=O)c1csnn1)NC1CCCC1	-4.71
CCOCCCNC(=O)/C(C#N)=C/c1ccccc1F	23.5
O=S(=O)(CCc1nc2ccccc2o1)c1ccc2ccccc2c1	7.8
Cn1c(N)c(C(=O)COC(=O)CCC2CCCCC2)c(=O)n(C)c1=O	-73.6
O=C(c1ccco1)N1CCN(c2nc3ccsc3c(=O)s2)CC1	-79
COc1cccc(-c2cccc(NC(=O)C3CCN(C4CCC4)CC3)c2)c1	-51.7
Cl.Fc1ccc(COc2ccccc2CNCc2ccncc2)cc1	-32.6
O=C(c1ccc(CS(=O)Cc2cccc(Cl)c2)o1)N1CCN(C2CCCCC2)CC1 (stereo not drawn)	-16.5
O=C(Nc1ccc(Br)c(Br)c1)C1CCCO1 (stereo not drawn)	3.39

SMILES	hERG current change (%, negative = inhibition) at 10uM [%]
CC1(C(=O)NC2CCCCC2)CCC(=O)N1Cc1cccs1 (stereo not drawn)	-0.227
O=C(COc1ccc(S(=O)(=O)NC2CCCCC2)cc1)NC1CCCCC1	-54.1
C=CCC(=O)N(CC)CC1CCCN(CCc2cccc(F)c2)C1 (stereo not drawn)	-54.2
CC1CC(C)CN(CC(=O)NC(c2ccccc2)c2ccccc2)C1.O=C(O)C(=O)O (stereo not drawn)	-68.4
CCn1c(CC(=O)Nc2cccc(OC)c2)nnc1SCC(=O)Nc1nccs1	-2.39
CCOC(=O)C1CCN(S(=O)(=O)c2ccc(Cl)nc2)CC1	-2.6
COc1ccc(-c2cc3c(=O)n(CC(=O)Nc4cccc(Cl)c4)nc(C)n3n2)cc1	14.8
N/C(=N\OC(=O)CC1CCCCC1)c1cccc([N+](=O)[O-])c1	-6.21
O=C(CSCC(=O)N1CCOCC1)Nc1ccccc1	-0.115
CCOC(=O)C1(Cc2cccc(OC)c2)CCN(C/C=C/c2ccc(OC)cc2)CC1	-72.3
Cc1nn(Cc2ccccc2)c(C)c1NC(=O)CSc1nc(C2CC2)nc2c1cnn2-c1ccccc1	8.84
Nc1cc(-c2nn[nH]n2)ccc1F	11.6
COc1cc(/C=C/C(=O)N2CCN(CC(O)COc3ccccc3)CC2)cc(OC)c1OC.Cl (stereo not drawn)	-8.44
COc1cc(C(=O)NCC2(N3CCCCC3)CCCCC2)ccc1OCC(=O)N1CCOCC1	-3.67
COc1cccc(-n2nnc3c(=O)n(CC(=O)OCc4ccccc4)cnc32)c1	9.39
COc1ccc(SCCN2CC[C@@H](NC(=O)OCc3ccccc3)CCC2=O)cc1	-54.4
c1ccc(-n2ncc3c(NCc4ccccn4)ncnc32)cc1	0.854
COc1cc(SC)ccc1C(=O)NCCNC(=O)c1nonc1N	-6.81
Cc1cc(C(=O)OCC(=O)c2cccs2)c2ccccc2n1	24.1
CC1CN(C2CCN(C(=O)COc3ccc(Cl)cc3)CC2)CC(C)O1.O=C(O)C(=O)O (stereo not drawn)	-38
